Hits are enriched below; roughly 12% of the tested compounds scored in any of these assays.
Shiga toxin inh: A qHTS for Small Molecule Inhibitors of Shiga Toxin; Vero cells, Shiga toxin protein synthesis inhibition reporter; inhibition, % at 38.7 µM; hit rate 9.2% among 290,000; AID 2315, 2010; in the data active = inhibition mostly above about 28%, no sharp cut-off; inactive = mostly below about 43%; note: 0% is about no effect
Cycloheximide cs: Cycloheximide Counterscreen for Small Molecule Inhibitors of Shiga Toxin; max response, %; cell reporter, cycloheximide protein synthesis inhibition counterscreen; AID 2314, 2010; hit rate 12% among 300,000; in the data active = max response mostly above about 13%, no sharp cut-off; inactive = mostly below about 14%; note: read at 38.3 µM for the half of the compounds with a filed dose; 0% is about no effect
SARS PLP yeast: qHTS of Yeast-based Assay for SARS-CoV PLP. S. cerevisiae expressing SARS-CoV PLpro, growth rescue. Potency, µM (top dose mostly 32.9 µM), for inactives: at the top dose activity, positive = growth rescue, most hits filed as activators. hit rate 0.19% among 330,000. AID 485353, 2010; note: potency is the fitted concentration of half-maximal effect; 0% is about no effect; nearly all actives have a fitted effect of over 55% in size
NS1 inh: qHTS Assay for Inhibitors of Influenza NS1 Protein Function; Potency, µM (titrated, usually from 46.1 µM), for the others: top-dose activity, positive = more growth; hit rate 0.4% among 270,000; note: potency is the fitted concentration of half-maximal effect; actives are rising curves; nearly all actives have a fitted effect of over 50% in size
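Recovery from NS1-induced slow growth read by OD600 in budding yeast switched to galactose assay medium (pH 6.0, -URA) at 1:100 dilution. Compound 23 nl per well; the matching strain lacking NS1 serves as control.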
Active calls of the source: *; u = inconclusive; x = no result shown; + = active, no number. Unless noted, calls come from the whole dose curve.

SMILES | Shiga toxin inh | Cycloheximide cs | SARS PLP yeast | NS1 inh
COc1ccccc1CCCNC(=O)C1CCC(=O)N(CCCN2CCCC2=O)C1 (stereo unspecified) | -5 | -2 | 1% | 5%
C/C(=N\NC(=O)c1ccn(C)n1)c1ccco1 | 85* | 40* | -2% | -1%
COc1ccc(OC2CCN(S(=O)(=O)c3ccccc3)CC2)cc1 | 24 | 6 | -2% | -11%
Cc1ccccc1C(=O)c1c[nH]c(C(=O)NCC2CCCO2)c1 (stereo unspecified) | -1 | -2 | -8% | 0%
COCCN(C(=O)Nc1ccccc1)c1ccccc1 | 49 | 5 | 15% | 8%
CCOc1ccccc1C(=O)N/N=C/c1c[nH]c2ccccc12 | 17 | 17 | -7% | x
O=C(Nc1ccc2nc(-c3ccccc3)[nH]c2c1)c1cccs1 | 39 | 32* | -5% | -1%
O=C(CNC(=O)N1CC(=O)Nc2ccccc21)Nc1ccc(F)c(Cl)c1 | -6 | -3 | 10% | -1%
S=C(Nc1ccc(Br)cc1)NC1CCCC1 | 63* | 42* | u | -16%
Oc1oc(-c2ccccc2)nc1C=NCc1ccccc1 | 119* | 61* | -24% | -100%
COC(=O)c1ccc(NC(=O)C2CCN(C(=O)c3cc(OC)c(OC)c(OC)c3)CC2)cc1 | -4 | -3 | 6% | -5%
c1ccc(Nc2nc(-c3cccnc3)cs2)nc1 | 104* | 57* | -5% | 4%
Cc1c(C(=O)N2CCCCC2)oc2ccc(Br)cc12 | x | x | -5% | x
CCn1c(=O)c(C(=O)Nc2ccc(C)cc2)c(O)c2ccccc21 | 43 | 9 | -1% | 20%
O=C(Nc1ccccc1)C1=C[C@H](C2CCCCC2)C[C@H](OCc2ccc(CO)cc2)O1 | 55* | 43* | -1% | 15%
O=C(CN1CCN(S(=O)(=O)c2ccc(Br)cc2)CC1)Nc1ccc(F)cc1F | 17 | 13* | -3% | -80%
O=C(CCn1cccc1)N1CCc2ccccc21 | 17 | 53* | -2% | -7%
c1ccc(Cc2nnc3sc(-c4ccncc4)nn23)cc1 | -1 | -1 | -2% | -96%
Cc1onc(-c2ccccc2)c1C1=N/C(=C\c2ccccc2F)C(=O)O1 | -8 | 6 | 2% | x
CC(=Nc1ccccc1N)c1c(C)cc(=O)n(O)c1O | 57* | 31* | x | x
Cc1ccc(C(=O)c2sc3nc4c(cc3c2N)CCC4)cc1 | + | 47* | -3% | -6%
Fc1ccc(Cn2ccc(-c3cnc(-c4ccccc4)s3)n2)cc1 | 67 | 39* | 3% | -87%
Cc1ccc(C2C(C(=O)c3cc4ccccc4o3)=C(O)C(=O)N2CCN2CCOCC2)o1 (stereo unspecified) | 54* | 24* | -5% | 6%
CCOc1ccccc1-c1nnc2n1N=C(c1ccc(OC)c(OC)c1)CS2 | -13 | 2 | x | x
O=c1oc2ccccc2nc1/C=C(O)/C=C/c1ccc(F)cc1 | 85* | 44* | -53% | -17%
SMILES | Shiga toxin inh | Cycloheximide cs | SARS PLP yeast | NS1 inh
Cc1ccc(NC(=O)c2ccccc2F)nc1 | 66* | 43* | 1% | -9%
COc1ccc(/C=C/C(=O)NC2CCCCCCC2)cc1S(=O)(=O)N1CCOCC1 | 70* | 37* | -3% | -5%
COc1ccc(-c2cnc(SCC(=O)Nc3nc(C(C)(C)C)cs3)n2Cc2ccco2)cc1 | 12 | 9 | -16% | 17%
CCc1nc(Nc2cccc(OC)c2)c2oc3ccccc3c2n1 | 27 | 22* | -1% | -3%
CC(=O)Nc1ccc(SCCN2CCN(CCc3ccccc3)CCC2=O)cc1 | 18 | 9 | x | x
COc1cccc(-c2nn3c(-c4ccccn4)nnc3s2)c1 | 42 | 15* | 2% | 1%

Source: PubChem (National Center for Advancing Translational Sciences (NCATS))
